According to PubChem BioAssay AID448 (National Center for Advancing Translational Sciences (NCATS), 2006):
In all, about 65,000 compounds went through this assay and about 45 (0.07%) were called active. Calls come from the whole dose curve. The list is a sample of the results.

system: Schistosoma mansoni peroxiredoxin 2 (Prx2); assay: Schistosoma Mansoni Peroxiredoxins (Prx2); details: S. mansoni Prx2 activity coupled to TGR/GSH (TGR is thioredoxin glutathione reductase), NADPH fluorescence loss, qHTS
Source text: NIH Molecular Libraries Screening Centers Network [MLSCN]
NIH Chemical Genomics Center [NCGC]
David Williams [Illinois State University]
Schistosoma mansoni, a causative agent of schistosomiasis, resides in the bloodstream of their host up to 30 years without being eliminated by the host immune attack. One proposed survival mechanism is the production of an antioxidant "firewall" that neutralizes the oxidative assault of the host's immune attack. Schistosoma mansoni peroxiredoxins (Prx) are important parasite antioxidant proteins that play a crucial role in redox balance mechanisms. […] First, the proteins are essential for the parasite survival. […] Third, the protein(s) is amenable for study at the molecular level and can be produced in bacteria in large quantities, in soluble and active form. Inhibition of Prx activity was screened in a coupled-enzyme format with reducing equivalents being transferred from NADPH to […] intermediate via thioredoxin/glutathione reductase (TGR)-catalyzed reaction, then from thioredoxin to hydrogen peroxide via Prx-catalyzed electron transfer. A decrease in the fluorescence intensity of NADPH was used to measure the enzyme activity. Purified S. mansoni TGR and Prx were provided by Professor David L. Williams, Illinois State University.
NCGC Assay Protocol Summary:
100 mM phosphate buffer, pH 7.4, 10 mM EDTA, 0.01% Tween-20.
100 uM NADPH/25 nM TGR/700 uM GSH/50 nM Prx2 mixture in columns 1, 2, 5-48. Titration of control potassium antimonyl tartrate (PAT, from 1 mM, then 1:5) pin-transferred to lower half of column 2. Column 1 and upper half of column 2 are neutral (100% activity).
Three uL of reagents were dispensed to 1536-well Greiner black plates. Compounds and controls (20 nL) were transferred via Kalypsys PinTool. The plates were incubated for 15 min at room temperature, and then a 1 uL aliquot of 400 uM NADPH/700 uM GSH was added, immediately followed by a 1uL aliquot of 2.5 mM H2O2 (to start the reaction). The plate was transferred to ViewLux (Perkin-Elmer) High-throughput CCD imager where kinetic measurements (every 30 sec, for a total of 8 min) of NADPH fluorescence were taken using 365 nm excitation/450 nm emission filter set. During dispense, enzyme-containing reagent bottles were kept submerged into 4 deg C water bath to minimize degradation.
Keywords: NIH Roadmap, MLSCN, MLI, MLSMR, David Williams, Peroxyredoxin, Schistosoma mansoni, prx2, prx, , qHTS, NCGC
Potency is the fitted concentration of half-maximal effect.

| Compound | Potency |
| --- | --- |
| Oc1ccc2ccccc2c1C=NCc1c(O)ccc2ccccc12 | > 57 µM (inactive) |
| CC(C)(O)[C@H]1[C@H]2OC(=O)[C@@H]1[C@]1(O)C[C@H]3O[C@]34C(=O)O[C@H]2[C@]14C | > 25.6 µM (inactive) |
| CC(C)[C@H](CO)Nc1nc(Nc2cc(N)cc(Cl)c2)c2ncn(C(C)C)c2n1 | > 57 µM (inactive) |
| O=c1[nH]c(=O)n([C@H]2C[C@H](O)[C@H](CO)O2)cc1Br | > 57 µM (inactive) |
| COc1cccc(Cn2c(=O)c(CCc3ccccc3)nc3cnc(N(C)C)nc32)c1 | > 11.4 µM (inactive) |
| COc1ccccc1CNc1ncncc1-c1cccnc1 | > 57 µM (inactive) |
| COc1ccc(NC(=O)N2CC3(CCN(C(C)=O)CC3)C2)cc1 | > 57 µM (inactive) |
| Cc1ccccc1-c1nc(N(C)Cc2ccco2)c2ccccc2n1 | > 57 µM (inactive) |
| O=C(c1cc(C(F)(F)F)cc(C(F)(F)F)c1)N1CCC2(CCCN(Cc3ccncc3)C2)CC1 | > 57 µM (inactive) |
| C[C@H](CCC(=O)NCC(=O)O)[C@H]1CC[C@H]2[C@H]3[C@@H](C[C@@H](O)[C@]12C)[C@]1(C)CC[C@H](O)C[C@@H]1C[C@@H]3O | > 57 µM (inactive) |
| Cc1nc2cnc(Nc3ccccc3)nc2n(C[C@H]2CCCO2)c1=O | > 57 µM (inactive) |
| CC[N+](C)(CC)CCC[n+]1c(-c2ccccc2)c2cc(N)ccc2c2ccc(N)cc21 | > 57 µM (inactive) |
| NCC[Se][Se]CCN | > 57 µM (inactive) |
| CCCC[C@H]1C(=O)N(c2ccccc2)N(c2ccc(O)cc2)C1=O | > 57 µM (inactive) |
| FC(F)(F)c1ccccc1-c1cc(NCc2ccccc2)ncn1 | > 57 µM (inactive) |
| O=C(Nc1cccc(F)c1)N1CC2(CCN(C(=O)c3cnccn3)CC2)C1 | > 57 µM (inactive) |
| COCCn1c(=O)c(CCc2ccccc2)nc2cncnc21 | > 57 µM (inactive) |
| O=C(c1cnccn1)N1CCC2(CCCN(Cc3ccccc3)C2)CC1 | > 57 µM (inactive) |
| COc1ccc(-c2nc3cnc(Oc4ccccc4)nc3n(Cc3cccs3)c2=O)cc1 | > 57 µM (inactive) |
| COCCn1c(=O)c(-c2cccs2)nc2cncnc21 | > 57 µM (inactive) |
| Cc1noc(C)c1-c1nccc(N2CCOCC2)n1 | > 57 µM (inactive) |
| O=C(c1cc(C(F)(F)F)cc(C(F)(F)F)c1)N1CCC2(CCCN(c3ccccn3)C2)CC1 | > 57 µM (inactive) |
| C/C=C1\C(=O)C[C@@H]2[C@@H]3CCC4=CC(=O)CC[C@@]4(C)[C@H]3CC[C@@]12C | > 57 µM (inactive) |
| CS(=O)(=O)N1CCC[C@@]2(CCN(c3ccncc3)C2)C1 | > 57 µM (inactive) |
| CCS(=O)(=O)N(C)[C@@H]1c2cc(C#N)ccc2OC(C)(C)[C@H]1O | > 57 µM (inactive) |
| O=C(c1ccco1)N1CCC[C@@]2(CCN(Cc3nccs3)C2)C1 | > 57 µM (inactive) |
| COC(=O)[C@@]1(Cc2ccc(F)cc2)[C@H]2c3cc(C(=O)N4CCCC4)n(C[C@H](O)CO)c3C[C@H]2CN1C(=O)c1ccccc1 | > 57 µM (inactive) |

| Compound | Potency |
| --- | --- |
| Cc1nc2cnc(Nc3ccccc3)nc2n(Cc2ccc(F)cc2)c1=O | > 57 µM (inactive) |
| O=C(c1cccc(F)c1)N1CCC2(CC1)CCN(c1ccccc1)CC2 | > 57 µM (inactive) |
| Cc1nc2cnc(Oc3cccc(Cl)c3)nc2n(C2CC2)c1=O | > 57 µM (inactive) |
| NC[C@@H]1O[C@H](O[C@@H]2[C@H](O[C@@H]3O[C@H](CO)[C@@H](COC[C@H]4O[C@@H](CN)[C@@H](O)[C@@H](O)[C@@H]4N)[C@@H]3O)[C@@H](O)[C@@H](N)C[C@H]2N)[C@@H](N)[C@H](O)[C@@H]1O | > 57 µM (inactive) |
| CC(C)(C)NCC[C@@H](O)c1cc(C(F)(F)F)nc2c(C(F)(F)F)cccc12 | > 57 µM (inactive) |
| CCNCCCNCCCNCCCNCC | > 57 µM (inactive) |
| COCC(=O)N1CCC2(CCCN(c3ccccc3)C2)CC1 | > 57 µM (inactive) |
| c1cncc(-c2nc(N3CCNCC3)c3ccccc3n2)c1 | > 57 µM (inactive) |
| c1ccc(CCN2CCN=C2Cc2ccccc2)cc1 | > 57 µM (inactive) |
| COC(=O)[C@@]1(Cc2ccccc2)[C@H]2c3cc(C(=O)N4CCCC4)n(Cc4ccc(C)o4)c3C[C@H]2CN1C(=O)c1ccccc1 | > 57 µM (inactive) |
| Cc1nc2cnc(N3CCNCC3)nc2n(Cc2ccc(F)cc2)c1=O | > 57 µM (inactive) |
| COC(=O)[C@H](C)[C@H]1C[C@]1(C)[C@H](NC(=O)OCc1ccccc1)c1ccccc1 | > 57 µM (inactive) |
| O=c1c(-c2ccc(F)cc2)nc2cnc(N3CCNCC3)nc2n1Cc1cccs1 | > 11.4 µM (inactive) |
| CCC[C@@H]1C[C@@]1(CCC)C(NS(=O)(=O)c1cccc2cccnc12)c1ccc(Cl)cc1 (stereo partly drawn) | > 57 µM (inactive) |
| NS(=O)(=O)c1cc(C(=O)O)c(Cl)c([N+](=O)[O-])c1Cl | > 57 µM (inactive) |
| O=c1[nH]c(=O)c2nc3ccccc3nc2[nH]1 | > 57 µM (inactive) |
| N#Cc1ccc(CN2CCCC3(CCN(C(=O)c4ccco4)CC3)C2)cc1 | > 57 µM (inactive) |
| CC(=O)N1CCC2(CCCN(Cc3ccccc3)C2)CC1 | > 57 µM (inactive) |
| CN1[C@H]2CC(OC(=O)[C@@H](CO)c3ccccc3)C[C@H]1[C@H]1O[C@H]12 (stereo partly drawn) | > 57 µM (inactive) |
| COc1ccc2nccc(C(=O)O)c2c1 | > 25.6 µM (inactive) |
| CN(Cc1ccco1)c1cc(-c2ccccc2C(F)(F)F)ncn1 | > 57 µM (inactive) |
| COc1ccc(-c2nc3cnc(N(C)C)nc3n(Cc3cccs3)c2=O)cc1 | > 57 µM (inactive) |
| Cn1cccc1C(=O)N1CCC2(CC1)CN(c1cccc(-c3ccccc3)c1)C2 | > 57 µM (inactive) |
| O=C(c1ccc([N+](=O)[O-])cc1)[C@@H](Br)[C@@H](Br)c1ccnc2ccccc12 | > 57 µM (inactive) |
| CCCN(C/C=C\I)[C@@H]1CCc2cccc(O)c2C1 | > 57 µM (inactive) |
| O=C(c1ccncc1)N1CCC2(CCCN(C(c3ccccc3)c3ccccc3)C2)CC1 | > 57 µM (inactive) |
